Molecules are shown by their SMILES.

The values that follow come from PubChem BioAssay (NCATS).

The experiment can be described thus: High-throughput drug toxicity screening in the BPDCN cell line Cal-1 (AID 1224825). The conditions noted are these: Cal-1 BPDCN cell viability, qHTS; at 45.8 µM (top of the series) unless noted. The source says: Blastic plasmacytoid dendritic cell neoplasm (BPDCN) is a rare, aggressive and largely incurable hematologic malignancy originating from plasmacytoid dendritic cells (pDCs). Although an initial response to chemotherapy is common, BPDCN prognosis is extremely poor and most patients relapse with drug-resistant disease leading to a median overall survival of ~1 year after diagnosis. To explore novel potential therapeutic strategies in BPDCN, we performed a high-throughput drug toxicity screening in BPDCN cell liens, using of a library of 1,912 small molecules, enriched for compounds that are either approved or in early stages of development for cancer therapy.
A total of 500 exponentially growing Cal-1 cells were seeded per well in 5 uL of media (RPMI + Glutamine, without phenol red plus10% FBS and 1X Pen/Strep) into 1536-well solid white high base tissue culture treated Greiner One Bio Plates (789173-F), using a multidrop combi dispenser and a small sterile cassette. Compounds and controls totaling 23nL per well (negative control DMSO and positive control 9.2 uM Bortezomib-final) were immediately added to the plates using a 1536 head pin tool from Kalypsys. The plates were then covered with stainless steel gasket lids from Kalypsys and incubated for 48 hours at 37C under 95% relative humidity with 5% CO2. After 48 hours, the plates were removed and allowed to reach room temperature before 3 uL of Cell Titer Glo reagent (Promega) were added using an Aurora Flying Reagent Dispenser Bioraptor. The plates were then spun at 1000 rpms to remove bubbles and incubated for 15 minutes at room temperature before reading on a ViewLux using a luminescent filter with a 10 second exposure. The relative luciferase units were used to calculated percent activity using DMSO as 100% and Bortezomib as 0%.
In general terms: In qHTS, concentration-response curves come from the screen itself.
As for `CCCCCN(C)CCC(O)(P(=O)(O)O)P(=O)(O)O`, the viability (% of control) was 102%.
With `COc1ccc(-c2cc(=O)c3c(O)cc(O)cc3o2)cc1O` the figure was 16.3%; with `Oc1ccc(C2=Cc3ccc(O)cc3OC2)cc1`, 3.88%; with `COCCCCC(=NOCCN)c1ccc(C(F)(F)F)cc1`, 88.3%.
As for `CC#CCn1c(N2CCC[C@@H](N)C2)nc2c1c(=O)n(Cc1nc(C)c3ccccc3n1)c(=O)n2C`, the viability (% of control) stood at 101%.
Under `C[C@H]1[C@H](NC(=O)C(=NOC(C)(C)C(=O)O)c2csc(N)n2)C(=O)N1S(=O)(=O)O` stands 121%.
Under `O=C(O)CCC1CCC(c2cc(F)ccc2F)(S(=O)(=O)c2ccc(Cl)cc2)CC1` (stereo not given) stands 9.48%; under `CC(C)OC(=O)CCCC=CC[C@@H]1[C@H](C=C[C@@H](O)COc2cccc(C(F)(F)F)c2)[C@H](O)C[C@@H]1O`, 63.7%.
With `CNC(=O)c1ccccc1Sc1ccc2c(C=Cc3ccccn3)n[nH]c2c1`, the viability (% of control) was found to be 28.2%.
For the compound `O=c1[nH]cnc2c1ncn2[C@H]1CC[C@@H](CO)O1`, the viability (% of control) turned out to be 121%.
With `O=C(O)[C@H]1O[C@H](Oc2cc3oc(-c4ccccc4)cc(=O)c3c(O)c2O)[C@H](O)[C@@H](O)[C@H]1O` the figure was 105%; with `O=C(Nc1cc(Cl)cc2c1[nH]c1cnccc12)c1cccnc1`, 97.7%.
`CO[C@@H](C(=O)N1Cc2[nH]nc(NC(=O)c3ccc(N4CCN(C)CC4)cc3)c2C1)c1ccccc1`: the viability (% of control) was determined as 6.89%.
Turning to `CC(C)(C)c1cc(C(=O)O)c(NC(=O)Nc2ccc3[nH]ncc3c2)s1`, the viability (% of control) amounted to 110%.
With `O=C(CCCCCCC(=O)Nc1ccccc1)NO` the figure was 7.8%; with `CC(C)OC(=O)C(C)(C)Oc1ccc(C(=O)c2ccc(Cl)cc2)cc1`, 119%; with `CNC1CCC(N(Cc2cccc(-c3ccncc3)c2)C(=O)c2sc3c(F)ccc(F)c3c2Cl)CC1` (stereo not given), 0.705%.
In the case of `CC(C)(C)C(=O)Oc1ccc2c(c1)nc(NC(=O)c1cccc([N+](=O)[O-])c1)n2CCCO`, the viability (% of control) was determined as 102%.
Under `CO[C@H]1C=CO[C@@]2(C)Oc3c(C)c(O)c4c(O)c(c5c(c4c3C2=O)NC2(CCN(CC(C)C)CC2)N=5)=NC(=O)C(C)=CC=C[C@H](C)[C@H](O)[C@@H](C)[C@@H](O)[C@@H](C)[C@H](OC(C)=O)[C@H]1C` stands 97.3%; under `O=C(NOCC(O)CO)c1cc(Br)c(F)c(F)c1Nc1ccc(I)cc1F` (stereo not given), 57.3%; under `N#CC(=C(N)Sc1ccccc1N)C(C#N)=C(N)Sc1ccccc1N`, 12.1%.
On to `O=C(O)c1ccccc1C(=O)Nc1ccc(-c2ccccc2)cc1`, for which the viability (% of control) was determined as 111%.
Regarding `Nc1ncnc2c1nc(Cl)n2[C@@H]1O[C@H](CO)[C@@H](O)[C@@H]1O`, the viability (% of control) was 9.15%.
Turning to `Clc1ccc(-c2nc3sccn3c2C=NOCc2ccc(Cl)c(Cl)c2)cc1`, the viability (% of control) is 116%.
With `O=C(O)c1ccc(-c2cc3cccnc3c(-c3ccc4nonc4c3)n2)cc1`, the viability (% of control) is 18.7%.
Under `CC(C(=O)O)c1ccc(-c2ccccc2)c(F)c1` (stereo not given) stands 96.9%; under `C=CCc1ccc(O)c(-c2ccc(O)c(CC=C)c2)c1`, 21.1%; under `CC(C)[C@H](CO)Nc1nc(Nc2ccc(C(=O)O)c(Cl)c2)c2ncn(C(C)C)c2n1`, 5.62%.
As to `O=C(O)c1ccc(-c2c[nH]c3ncc(-c4ccccc4)cc23)cc1C1CCCC1`, the viability (% of control) stood at 73.1%.
`O=C(O)C=Cc1ccc(O)c(O)c1`: the viability (% of control) is 8.99%.
Under `Cn1c(N2CCCCS2(=O)=O)nc(C(=O)NCc2ccc(F)cc2)c(O)c1=O` stands 96.9%; under `COc1cccc([C@@H](C)NCCCc2ccccc2Cl)c1`, 66.2%; under `O=C(Nc1ccccc1Br)N[C@@H]1CCN(c2ccc(C(F)(F)F)cn2)C1`, 101%.
In the case of `Clc1ccc(C(c2ccc(Cl)cc2)n2cc[n+](CC(OCc3ccc(Cl)cc3Cl)c3ccc(Cl)cc3Cl)c2)cc1` (stereo not given), the viability (% of control) came out at 3.49%.
With `O=c1cc(-c2cccc3c2Sc2ccccc2S3)oc(N2CCOCC2)c1` the figure was 35.7%.
Take `N#Cc1ccc(NC(=O)Nc2ccccc2Br)c2n[nH]nc12`: the viability (% of control) came to 14.7%.
Take `O=C(CCN1CCN(C(=O)OCc2cc(Cl)cc(Cl)c2)CC1)c1ccc2[nH]c(=O)oc2c1`: the viability (% of control) came to 115%.
For the compound `C[C@]12CCC3c4ccc(O)cc4CCC3C1CCC2=O` (stereo not given in full), the viability (% of control) turned out to be 62.5%.
With `CN[C@@H](C)C(=O)N[C@H]1CN(C(=O)CC(C)C)CC[C@H]2CC[C@@H](C(=O)NC(c3ccccc3)c3ccccc3)N2C1=O` the figure was 9.02%; with `Cc1ccc(Nc2cc(-c3cccc(N4C(=O)c5ccccc5C4=O)c3)ncn2)cc1NS(C)(=O)=O`, 13.1%.
